Measurements from PMC4336329 (PLoS ONE, 2015).
Among all 310,000 compounds or so, about 14,000 (4.5%) showed an effect of 50% or more. Effects have a minus sign here. The entries come from a sample that favours strong results as a whole.

What follows are compounds tested against human ether-à-go-go-related gene (hERG) potassium channel (human, UniProt Q12809) (assay: primary screen, population patch clamp on CHO cells stably expressing hERG; higher = less effect of the substance).
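Note: peak tail current of the secondary pulse compared with the same well before compound.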

Chain of human ether-à-go-go-related gene (hERG) potassium channel (Q12809 whole entry, looked up): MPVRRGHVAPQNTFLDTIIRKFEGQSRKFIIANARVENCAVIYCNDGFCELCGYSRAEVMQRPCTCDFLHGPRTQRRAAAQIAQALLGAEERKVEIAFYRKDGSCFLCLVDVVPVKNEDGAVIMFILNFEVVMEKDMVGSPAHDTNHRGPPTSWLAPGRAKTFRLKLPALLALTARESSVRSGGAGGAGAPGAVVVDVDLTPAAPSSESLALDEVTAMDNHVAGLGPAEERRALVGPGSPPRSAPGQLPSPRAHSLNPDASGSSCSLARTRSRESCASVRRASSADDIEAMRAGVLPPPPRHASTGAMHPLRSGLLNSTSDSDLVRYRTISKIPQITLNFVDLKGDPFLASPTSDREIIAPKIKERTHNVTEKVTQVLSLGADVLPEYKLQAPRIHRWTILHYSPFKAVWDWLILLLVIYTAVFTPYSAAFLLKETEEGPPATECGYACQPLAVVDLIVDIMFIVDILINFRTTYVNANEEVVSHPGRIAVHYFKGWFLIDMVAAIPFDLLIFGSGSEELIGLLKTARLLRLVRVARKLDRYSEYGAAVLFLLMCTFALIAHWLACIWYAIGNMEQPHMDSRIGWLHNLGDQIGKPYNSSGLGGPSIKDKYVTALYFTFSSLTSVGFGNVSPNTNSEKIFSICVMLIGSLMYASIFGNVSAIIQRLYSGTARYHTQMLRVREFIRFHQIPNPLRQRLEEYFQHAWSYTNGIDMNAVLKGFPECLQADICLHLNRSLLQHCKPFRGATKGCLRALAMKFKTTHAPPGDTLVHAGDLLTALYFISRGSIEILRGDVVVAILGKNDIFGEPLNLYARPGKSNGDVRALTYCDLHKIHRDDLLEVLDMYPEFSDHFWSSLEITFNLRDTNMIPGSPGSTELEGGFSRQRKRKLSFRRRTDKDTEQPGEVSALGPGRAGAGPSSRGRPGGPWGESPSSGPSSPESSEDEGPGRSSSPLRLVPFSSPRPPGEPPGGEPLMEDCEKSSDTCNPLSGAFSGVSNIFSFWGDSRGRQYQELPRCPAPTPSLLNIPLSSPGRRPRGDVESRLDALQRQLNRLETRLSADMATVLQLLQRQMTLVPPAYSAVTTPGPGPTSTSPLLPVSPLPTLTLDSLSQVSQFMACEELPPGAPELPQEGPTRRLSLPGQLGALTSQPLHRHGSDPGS

Structure (SMILES) | hERG current change (%, negative = inhibition) at 10uM
CCN(CC)CCNS(=O)(=O)c1ccc(Cl)cc1.Cl | -12.9%
COc1ccc(-n2c(C)cc(C(=O)CSc3nnc(-c4ccoc4C)n3C)c2C)cc1 | -31.1%
C[C@H]1CCCC(=O)CCCCCc2cc(O)cc(O)c2C(=O)O1 | -0.0905%
CCOc1ccc(C(=O)COC(=O)CNC(=O)C2CCCCC2)cc1 | -0.0501%
COc1cc(NC(=O)C/C(C)=N/NC(=O)c2cccs2)c(OC)cc1Cl | -14.4%
Cc1ccc(C(=O)N/C(=C/c2ccc(Cl)cc2)C(=O)NCC2CCCO2)cc1 (stereo not drawn) | -48.7%
O=C(NCCc1c[nH]c2ccccc12)c1ccco1 | 3.71%
CN1CCN(S(=O)(=O)c2cccc(C(=O)Nc3sccc3C#N)c2)CC1 | -5.03%
COc1ccccc1NC(=S)N1CCc2cc(OC)c(OC)cc2C1 | -0.62%
O=C(COc1ccccc1)Nc1nc2c(s1)CCCC2 | -20.3%
CC(C)c1ccc(NC(=O)COC(=O)c2cc(=O)[nH]c3ccccc23)cc1 | -8.12%
CCOC(=O)Cc1cc(=O)c2c(=O)n(-c3ccccc3)[nH]c2[nH]1 | 9.55%
COc1ccc(C(=S)N2CCN(c3cccc(Cl)c3)CC2)c(OC)c1 | 3.25%
CC(C)C12CN3CCN(CC(C3)/C1=N\NC(=O)Nc1ccccc1)C2 | -16.1%
CCCN(CCC)C(=S)Nc1cc(C(=O)OC)ccc1C(=O)OC | -38.2%
CCOc1cc(/C=N/NC(=O)c2cccnc2)cc(Br)c1OCC(N)=O | -22.5%
O=C(CSc1ccc2c(c1)OCCO2)NCCc1ccc(Cl)cc1Cl | -8.94%
O=C(c1cccc([N+](=O)[O-])c1)N1CCN(Cc2ccc3c(c2)OCO3)CC1 | -44.3%
CC(C)OC(=O)C(C#N)c1nc2ccccc2nc1N1CCN(Cc2ccccc2)CC1 (stereo not drawn) | -18.6%
COc1ccc(NC(=O)CCN2CCN(S(=O)(=O)c3ccc(OC)cc3)CC2)cc1 | -25%
CCn1nc(C)cc1C(=O)N1CCCC(N2CCN(c3cccc(Cl)c3)CC2)C1 (stereo not drawn) | -35%

Structure (SMILES) | hERG current change (%, negative = inhibition) at 10uM
O=C(CSc1nc(-c2ccccc2)cs1)N1CCc2ccccc21 | 3.61%
COC(=O)c1ccc(NC(=O)CCN2CCN(Cc3ccccc3)CC2)cc1 | -58.6%
CCCNC(=O)c1cccc(COCC(F)(F)F)c1 | -2.57%
Cc1ccc(N2CC(C(=O)NCCc3ccc(S(N)(=O)=O)cc3)CC2=O)cc1 (stereo not drawn) | 22.5%
CCC1Oc2ccccc2N(CC(=O)NCCCN2CCCC2)C1=O (stereo not drawn) | 15.9%
CCCCN(C)C(=O)c1cc2cc3cc(OC)ccc3nc2o1 | -30.8%
Cc1ccccc1C(=O)NCC(=O)NCC1(N2CCOCC2)CCCCC1 | -25.7%
CCOc1ccc(NC(=O)CNC(=O)c2ccc(OC)c(OC)c2)cc1 | 0.00778%
NC(=O)c1cc2n(n1)C(C(F)(F)F)CC(c1ccco1)N2 (stereo not drawn) | -7.54%
Cc1sc2ncnc(N3CCC(C(=O)NNC(=O)COc4ccccc4Cl)CC3)c2c1C | -38.6%
O=C(c1ccco1)N1CCN(c2ccc([N+](=O)[O-])cn2)CC1 | -57.7%
COc1ccc(NCc2nnc(SCCN3CCCCC3)n2-c2ccc(C)cc2)cc1 | -66.7%
Cn1cc(C(=O)c2cccc(Cl)c2Cl)cc1C(=O)O | 10.2%
C=CCNc1oc(Cc2cccc3ccccc23)nc1C#N | -14.7%
CCOC(=O)Oc1ccc2oc(=O)cc(C)c2c1 | 15.9%
CCC(C)NC(=O)CSc1nnc(-c2ccncc2)n1-c1ccc(OC)cc1 (stereo not drawn) | -0.947%
Clc1ncnc2scc(-c3ccc(Br)cc3)c12 | 7.97%
O=C(Nc1cc(F)ccc1F)c1cccc(-n2cnnn2)c1 | -18.3%
CCc1ccc(NC(=O)CNCc2ccc(OC)c(OC)c2)cc1.O=C(O)C(=O)O | -21.3%
Cc1cccc(CCN(Cc2cc3cccc(C)c3[nH]c2=O)C(=O)N2CCOCC2)c1 | -29.4%
CCOc1ccc(OCC)c(S(=O)(=O)NCc2ccccc2)c1 | -10.1%

Structure (SMILES) | hERG current change (%, negative = inhibition) at 10uM
COc1cccc(N2CCN(C(=S)Nc3ccccc3)CC2)c1 | 19%
O=C1CC(N2CCN(c3ccc(F)cc3)CC2)C(=O)N1Cc1ccccc1 (stereo not drawn) | -17.6%
COc1ccc(CC(=O)NCc2nnc(SCC(=O)Nc3ccc(OC)cc3)n2C)cc1 | 4.08%
Cc1[nH]c2ccccc2c1CN1CCC(Cc2ccccc2)CC1.O=C(O)C(=O)O | -67.4%
O=C(c1cccc(Cl)c1)N1CCC(=O)N(C(COCc2ccccc2)Cc2ccccc2)CC1 (stereo not drawn) | -51.9%
Clc1ncc(Cn2cccn2)s1 | 10.5%
Cc1nc(C)c(N)c(=O)[nH]1.Cl | 16.3%
COC(=O)c1cc(NC(=O)c2cccc(F)c2)cc(C(=O)OC)c1 | 5.98%
CSc1cc(C)nc(N(C)C(C)=O)n1 | 27.1%
CC(C)Nc1nc(NC(C)(C)C)nc(Oc2ccc(=O)n(C)n2)n1 | -15.3%
Fc1ccc(-c2cc(C(F)(F)F)nc(NCc3cccs3)n2)cc1 | 14.4%
COc1ccc(C(C)(C)C)cc1NC(=O)COC(=O)c1nc2nccc(C)n2n1 | 3.17%
CCC1=NN(C(=O)c2cccnc2)C(O)(C(F)(F)F)C1 (stereo not drawn) | 3.08%
COc1cc(CN2CCC(Cc3ccccc3)CC2)cc(OC)c1OC.O=C(O)C(=O)O | -52.8%
NS(=O)(=O)c1ccc2nc(NC(=O)CS(=O)(=O)c3ccccc3)sc2c1 | 26.8%
CCOc1cc2[nH]c(=S)n(CCN3CCC(C)CC3)c(=O)c2cc1OCC | -51.2%
CCCCN(C)C(=O)c1nc2ccccn2c1CN1CCN(C(=O)c2cccs2)CC1 | -51.8%
CCOc1ccc(OCc2ccc(C(=O)N3CCc4ccccc4C3)o2)cc1 | -10.4%
O=C(NCCc1ccc(F)cc1)C(=O)NCC1CCCN1S(=O)(=O)c1ccccc1 (stereo not drawn) | -61.7%
CCC(C)(C)n1nnnc1C(c1ccccc1OC)N1CCSCC1 (stereo not drawn) | -24.1%
N#Cc1cc2c(=O)n3ccccc3nc2n(CCCN2CCOCC2)c1=O | -24.3%

Structure (SMILES) | hERG current change (%, negative = inhibition) at 10uM
O=C(NCCN1CCOCC1)[C@H](Cc1ccccc1)N1C(=O)c2ccccc2C1=O | -2.06%
O=C(/C=C(/c1ccc(Cl)cc1)n1cncn1)c1ccccc1 | -27.5%
CCCn1c(SCC(=O)NC2CC2)nnc1-c1ccccn1 | -2.29%
COc1cccc(-c2nn(-c3ccccc3)cc2CN(C)Cc2ccno2)c1 | 3.65%
O=C(Nc1ccccc1N1CCCCC1)c1ccc(Cl)cc1 | 12.6%
CCOC(=O)C1CCN(C(=O)c2ccc(N3CCOCC3)c([N+](=O)[O-])c2)CC1 | -41.8%
C/C=C/c1ccc(OCCCCNCc2ccco2)c(OC)c1.O=C(O)C(=O)O | -72.9%
c1ccc(-n2nnnc2CN2CCOCC2)cc1 | 14.8%
O=C(CNC(=O)c1ccco1)OCC(=O)c1ccc([N+](=O)[O-])cc1 | 11.9%
O=C(c1ccc(CS(=O)Cc2ccc(Cl)cc2)o1)N1CCN(c2ccccc2F)CC1 (stereo not drawn) | -55.8%
COc1ccccc1C(=O)Nc1ccc2c(c1)nc(CN1CCCCC1)n2C | -21.8%
COc1ccc(CNCC(=O)Nc2cc(C)nn2-c2nc(C)cc(C)n2)cc1OC | -56.8%
O=C(CN1CCN(C(=O)CNC(=O)c2ccc3c(c2)OCO3)CC1)Nc1ccccc1Cl | -49.3%
Fc1ccc(C2c3cccn3CCN2C(=S)Nc2cccc(F)c2)cc1 (stereo not drawn) | 6.02%
O=C1c2ccccc2NC(c2cccc(F)c2)N1Cc1ccccc1 (stereo not drawn) | -71.1%
COc1ccc(C(=O)C2CCCN(Cc3cccc4c3OCO4)C2)cc1OC (stereo not drawn) | -73.8%
COc1ccc(-c2nnc(SCC#CCO)o2)cc1OC | 4.93%
CN1CCC(Oc2ccccc2Sc2ccc(C(F)(F)F)cc2)CC1.O=C(O)C(=O)O | -63.2%
CC(=O)N1N=C(c2cccc([N+](=O)[O-])c2)OC1c1ccc(Cl)cc1Cl (stereo not drawn) | 8.14%
O=C(NCc1ccco1)/C(=C\C=C\c1ccccc1)NC(=O)c1ccco1 | -38.3%
CCOC(=O)c1c(NC(=O)CSc2nnc(Cc3csc(N)n3)n2C)sc(C)c1C | -51.8%
